Assay outcomes (PubChem)
Pf growth 48h = Primary qHTS for delayed death inhibitors of the malarial parasite plastid, 48 hour incubation; Potency, µM (doses to about 28.7 µM), inactives show top-dose activity change, negative = inhibition, usual class: inhibitors; P. falciparum luciferase growth in erythrocytes, 48 h; actives 5.9% (n = 310,000); note: potency is the fitted concentration of half-maximal effect; % is set by controls: 0 for no effect and ±100 for the full control effect
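Luminescence readout; reporter = integrated firefly luciferase in P. falciparum. RBC culture at 2% hematocrit, 0.1% parasitemia final, 37 C/5% CO2; decreased signal taken as growth inhibition.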
NS1 function inh = qHTS Assay for Inhibitors of Influenza NS1 Protein Function; AID 2326, 2010; Potency, µM (highest dose often 46.1 µM), for the others: at the top dose activity, positive = more growth; actives 0.4% (n = 270,000); calls by dose curve; note: potency is the fitted concentration of half-maximal effect; actives are rising curves; nearly all actives have a fitted effect of over 50% in size
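OD600 was taken as the measure of yeast growth restored by compound in an NS1-expressing S. cerevisiae strain. Cells had been washed out of glucose medium and diluted 1:100 into galactose -URA medium, pH 6.0.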
Pf growth 96h = Primary qHTS for delayed death inhibitors of the malarial parasite plastid, 96 hour incubation. P. falciparum luciferase reporter growth, 96 h. actives 6.9% (n = 320,000). Potency, µM (titrated, usually from 28.7 µM), inactives show top-dose activity change, negative = inhibition, usual class: inhibitors; note: potency is the fitted concentration of half-maximal effect; % is set by controls: 0 for no effect and ±100 for the full control effect
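P. falciparum expressing integrated firefly luciferase grown in erythrocytes (2% hematocrit, 0.05% parasitemia final) with compounds for 96 hours at 37 C, 5% CO2. Growth inhibition read as loss of luminescence after adding luciferase detection reagent.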
Cycloheximide cs = Cycloheximide Counterscreen for Small Molecule Inhibitors of Shiga Toxin | cell reporter, cycloheximide protein synthesis inhibition counterscreen | actives 12% (n = 300,000) | max response, %; in the data active = max response mostly above about 13%, no sharp cut-off; inactive = mostly below about 14%; note: read at 38.3 µM for the half of the compounds with a filed dose; 0% is about no effect
Shiga inhibitor = A qHTS for Small Molecule Inhibitors of Shiga Toxin; Vero cells, Shiga toxin protein synthesis inhibition reporter; inhibition, % at 38.7 µM; actives 9.2% (n = 290,000); AID 2315, 2010; in the data active = inhibition mostly above about 28%, no sharp cut-off; inactive = mostly below about 43%; note: 0% is about no effect
* marks the source's active call; other numbers are inactive results; i = inactive; ? = inconclusive; . = not tested or not shown; + = active, no number; [ ] = dose if it differs, or a comment. Shown are actives, neighbours in structure and some others; about 21% of the full set was active somewhere. Unless noted, calls come from the whole dose curve; as a rule, active = well fitted inhibition curve with a large enough effect; inconclusive = small, poorly fitted or top-dose-only effect, or another doubt; inactive = no such curve, though single readings can be large or run the other way.

SMILES | Pf growth 48h | NS1 function inh | Pf growth 96h | Cycloheximide cs | Shiga inhibitor
N#Cc1c(-c2ccc(F)cc2)noc1N | . | -75.1% | . | 6.4 | 23.1
Oc1ccccc1-c1nc(/C=C/c2ccccc2)nn1-c1ccccc1 | ? | 15.7% | 0.0% | 23.3* | 32.6
C=CCn1c(SCC(=O)N2CCc3ccccc3C2)nnc1-c1ccncc1 | 7.6% | -17.8% | -6.6% | -2.8 | -18.5
C/C(=N\NC(=O)c1ccccc1)c1ccccc1Br | 51.4% | -0.6% | 60.5% | 58.1* | 66.9*
COc1cc2ccccc2cc1-c1nnc(COc2ccccc2)o1 | . | -19.5% | 21.6% | 5.9 | 23.8
Oc1ccc(-c2nccc(-c3ccc(Cl)cc3Cl)n2)cc1 | -14.1% | . | -20.7% | 9.1 | 22.0
C=CCOn1c(=O)c(=O)n(OCc2ccccc2)c2ccccc21 | -10.1% | -32.6% | 27.8% | -5.9 | -21.0
CCCCn1c(N)c(N(CC(C)C)C(=O)C2CCN(S(=O)(=O)c3ccc(F)cc3)CC2)c(=O)[nH]c1=O | ? | 2.3% | ? | -3.4 | -4.5
Cc1ccc(-c2csc(NC(=O)N3CCOCC3)n2)cc1 | 31.9% | -4.2% | 2.8% | 37.8* | 110.8*
COc1ccccc1-n1c(SCC(=O)O)nnc1-c1ccc(S(=O)(=O)N2CCCCC2)cc1 | -6.5% | 12.3% | 11.7µM* | -3.3 | 38.8
O=C(CSCc1ccccc1Cl)N1CCN(c2ccccn2)CC1 | . | -19.2% | 0.0% | 58.8* | 119.4*
CCOc1ccccc1N=CC1=C(O)CC(c2ccccc2)CC1=O (stereo unspecified) | 4.7% | 2.7% | -26.1% | -1.1 | 1.8
COc1ccc(CCC(=O)NC2CCC(C)CC2)cc1 (stereo unspecified) | 21.6% | -3.7% | 26.9% | -5.0 | -5.2
COCCNc1nc(SCc2ccccc2)nc2sc3c(c12)CCC3 | ? | 18.2% | ? | 1.9 | 0.6
O=C(c1cccc(C(F)(F)F)c1)C1CCCN(C(=O)CCCn2cncn2)C1 (stereo unspecified) | 40.2% | -0.9% | ? | 10.5* | 14.6
Cc1ccccc1NC(=O)n1ncc2cc(Cl)ccc21 | 35.2% | -6.2% | -29.4% | 20.8* | 28.5
COc1cc(-c2nc(-c3cccc(C)c3)no2)cc(OC)c1OC | -16.9% | -3.5% | . | 15.6* | 33.4*
CC(=O)Nc1nc2ccccc2n1Cc1ccccc1C | 7.38µM* | -55.5% | 34.0% | 1.0 | -4.7
COc1ccc(NC(=O)c2c(Nc3ccccc3)sc(C(=O)c3ccc(F)cc3)c2N)cc1 | ? | -2.2% | . | 7.2 | 39.3
O=C(/C=C1\SC(=O)N(CC(=O)Nc2ccc(F)cc2)C1=O)Nc1ccc(Cl)cc1 | 93.4% | 4.9% | 115.0% | 31.7* | 85.9*
Fc1ccccc1CNCc1ccc2c(c1)OCO2 | 4.6% | 14.3% | ? | 18.8* | 22.0
COC(=O)C1=C(c2ccc(F)cc2OCc2ccccc2)C[C@@H]2CC[C@H]1N2C(=O)NCCOc1ccc(OC)cc1 | ? | . | 3.29µM* | . | .
CCOc1ccc(S(=O)(=O)Nc2cccc(C(=O)NCC(c3ccc(OC)cc3)N3CCOCC3)c2)cc1 (stereo unspecified) | -10.5% | -37.0% | ? | 5.2 | -14.5
Cc1cc(NC(=O)Cn2c(C)nc3ccccc3c2=O)ccc1Br | . | 11.8% | 4.1% | -3.2 | -9.2
CCn1c(CCNC(=O)c2ccc(OC)c(OC)c2)nc2ccccc21 | -29.1% | -3.1% | ? | -2.2 | 7.0
SMILES | Pf growth 48h | NS1 function inh | Pf growth 96h | Cycloheximide cs | Shiga inhibitor
Cc1ccc(CNS(=O)(=O)c2ccc(CN3C(=O)c4cccnc4C3=O)cc2)o1 | -8.3% | -1.6% | -4.1% | -1.5 | -2.7
CC(C)c1ccc(/C=C2\SC(=O)N(CC(=O)NC3CCS(=O)(=O)C3)C2=O)cc1 (stereo unspecified) | 83.9% | 13.7% | 47.3% | 35.9* | 76.0*
O=C(CSc1ncccn1)NCc1ccccc1 | 36.3% | 5.4% | -19.9% | 17.6* | 54.3
COC(=O)CC[C@H](N)C(=O)O | 2.3% | . | -24.9% | . | .
COc1cccc(-c2noc(C(C)n3nc(C)c([N+](=O)[O-])c3C)n2)c1 (stereo unspecified) | 3.7% | -3.4% | -11.0% | 17.9* | 8.8
CCN(CC)C(=O)C1CCN(S(=O)(=O)c2ccc(C3CNC(=O)C3)cc2)CC1 (stereo unspecified) | 1.6% | -4.7% | 29.7% | -2.7 | -0.7
Nc1ccc(C(=O)OCC(=O)N2CCOCC2)cc1[N+](=O)[O-] | 114.9% | 0.8% | 130.3% | 30.9* | 56.9*
Cn1c(-c2ccc(C=O)s2)nc2ccccc21 | . | -163.6% | ? | 22.6* | 71.4
O=C(Cc1ccccc1)c1nnc(-c2ccccc2)o1 | -0.7% | 7.3% | ? | 14.0* | 24.9
CCOC(=O)N1CCN(C(=O)COc2ccccc2[N+](=O)[O-])CC1 | 6.1% | . | 0.4% | 10.3 | -11.0
CCN(CC)CCCNC(=O)c1cc(-c2ccccc2)c(N2CCCCC2)s1 | -25.5% | 0.1% | ? | -2.3 | -5.7
COc1ccc(Cn2c(=O)[nH]c3cc(C(=O)N4CCN(c5ccccc5F)CC4)ccc3c2=O)cc1 | 11.7µM* | 22.0% | 11.7µM* | -6.8 | -12.3
C/C(=N\NC(=O)c1ccccc1OCCOc1ccccc1)c1ccccc1F | 11.7µM* | . | ? | . | .
CC(Cc1ccccc1)C(=O)Nc1ccccc1 (stereo unspecified) | 20.9% | -3.7% | -1.6% | 6.8 | 9.0
Cc1ccsc1CNc1ncnc2ccc(-c3c(C)noc3C)cc12 | . | . | . | 27.6 | 57.4*
O=C(CCCN1C(=O)S/C(=C\C=C\c2ccccc2)C1=O)Nc1ccc(O)cc1 | ? | 11.4% | -26.0% | 44.4* | 148.3*
CCC(=O)NC(=S)Nc1cccc(Cl)c1N1CCCCC1 | 11.7µM* | 15.8% | 7.38µM* | 5.6 | 17.5
COc1ccc(OCC#CCN2CC(C)OC(C)C2)cc1 (stereo unspecified) | -16.5%[5.75 µM] | . | ? | -2.2 | 6.4
CCN1C(=O)C(O)(CC(=O)c2ccc3c(c2)OCCO3)c2ccccc21 (stereo unspecified) | . | -3.8% | 6.6% | 5.5 | 14.5
COc1cc2c(cc1OC)C1O[C@](CCCCN3C(=O)c4ccccc4C3=O)(C2)Oc2cc(C)n(Cc3ccccc3)c(=O)c21 | ? | 14.1% | 2.39µM* | -2.9 | i
COc1ccc(NC(=O)C(CC(=O)O)Cc2ccc(Br)cc2)cc1 (stereo unspecified) | 4.1% | 12.2% | ? | -4.0 | -3.4
CC1(C)CC(=O)C(C=NCc2ccc3c(c2)OCO3)=C(O)C1 | -13.9% | 1.3% | 14.0% | + | -3.5
Cc1ccc2nc(SCC(=O)NCc3ccccc3)nc(=O)n2c1 | 21.0% | . | 48.8% | . | .
Cc1ccc(-c2nc(CN(C)Cc3cccc4cnccc34)c(C)o2)s1 | ? | -2.9% | 13.1µM* | 9.5 | -7.3
Cc1ccc(OCCSc2ncnc3nc[nH]c23)cc1 | 124.2% | -53.1% | . | 60.8* | 75.9
SMILES | Pf growth 48h | NS1 function inh | Pf growth 96h | Cycloheximide cs | Shiga inhibitor
Oc1ccc(-c2nc3ccccc3s2)c(O)c1 | 171.5% | -87.1% | 86.4% | 40.1* | 91.9*
Cc1ccc(CSc2nc3ccncc3n2CC(=O)Nc2cc(C)cc(C)c2)cc1 | 140.0% | ? | ? | 7.8 | 14.0
CCN(CC)S(=O)(=O)c1cc(NC(=O)c2cccc(N3C(=O)CCC3=O)c2)ccc1Cl | ? | . | -11.7% | . | .
Cc1ccccc1NC1=C(Cl)C(=O)N(C2CCCCC2)C1=O | ? | -59.7% | ? | 12.7* | 13.7
COc1ccc(NC(=O)CCc2nnc3ccc(N4CCN(c5cccc(OC)c5)CC4)nn23)cc1 | 11.7µM* | ? | 0.329µM* | 0.4 | 32.0
Cc1ccc(S(=O)(=O)NCCC(=O)NCc2ccco2)cc1 | 0.7% | 0.7% | 11.3% | -3.7 | -2.3
